Measurements from PubChem BioAssay AID2391 (Southern Research Specialized Biocontainment Screening …, 2010).
Hit rate of the full screen: of about 310,000 compounds, about 410 (0.13%) were called active. Not shown: some 2% with an inconclusive outcome. How the calls were made is not given here. Not all results are given here. Results with a measured potency or affinity are listed apart.

Assay: inhibition of RSV-induced cytopathic effect – HEp-2 cells, primary 10 µM value included (AID 2391)
Conditions: at 10 µM, active compounds read high

CPE inhibition, inactive:
COc1cc(C2C(C#N)=C(N)Oc3c2oc(CO)cc3=O)ccc1OC(C)C (stereo unspecified) 0.67%
Cc1c(C)c2c(OCC(=O)NCc3ccccn3)cc3c(c2oc1=O)CCC(C)(C)O3 -0.55%
Cn1c(C(O)c2ccccc2)nc(Cl)c1Cl (stereo unspecified) 2.93%
COc1ccc(-n2c(=O)c3ccccc3n(CC(=O)NC3CCCC3)c2=O)cc1 0.83%
C#CCOCCOCCOCCNc1nc(N2CCN(C(=O)CCCCCCCCCCNC(=O)[C@H](CCCCN)n3cc(C)nn3)CC2)nc(N2CCN(C(=O)CCCCCCCCCCNC(=O)[C@@H]([C@H](C)O)n3cc(C)nn3)CC2)n1 8.35%
C#CCOCCOCCOCCNc1nc(N2CCOCC2)nc(N2CCN(C(=O)CCCCCCCCCCNC(=O)[C@@H]([C@H](C)O)n3cc(C)nn3)CC2)n1 2.9%
CCOc1ccc(C(C)=O)cc1Cn1c(=O)oc2ccccc21 9.32%
O=c1[nH]c(C2CCN(S(=O)(=O)c3ccccc3)CC2)nc2c1nnn2Cc1ccccc1 19.1%
O=c1[nH]c(C2CCN(S(=O)(=O)c3ccc4c(c3)OCCO4)CC2)nc2c1nnn2Cc1ccc(F)cc1 63.7%
O=c1[nH]c(C2CCN(S(=O)(=O)c3ccccc3F)CC2)nc2c1nnn2Cc1ccc(F)cc1 39%
Cc1ccc(Cn2nnc3c(=O)[nH]c(C4CCN(S(=O)(=O)c5ccccc5F)CC4)nc32)cc1 84.2%
O=c1[nH]c(C2CCN(S(=O)(=O)c3ccc(F)cc3)CC2)nc2c1nnn2Cc1ccc2c(c1)OCCO2 64.8%
Cc1ccc(Cn2nnc3c(=O)[nH]c(C4CCN(S(=O)(=O)c5ccc(F)cc5)CC4)nc32)cc1 13.9%
O=c1[nH]c(C2CCN(S(=O)(=O)/C=C/c3ccccc3)CC2)nc2c1nnn2Cc1ccccc1 76.1%
O=c1[nH]c(C2CCN(S(=O)(=O)c3ccc4c(c3)OCCO4)CC2)nc2c1nnn2Cc1cccc(F)c1 67.8%
COC(=O)CC(c1ccc(C#N)cc1)n1c(C)ccc1C (stereo unspecified) -0.14%
Cc1ccccc1COn1nnc2ccc(S(=O)(=O)N3CCOCC3)cc21 -1.48%
O=C(NC1CCCCC1)N1CCN(c2ncccn2)CC1 2.35%
COc1ccccc1-n1c(SCC(=O)Nc2ccc(Br)cc2)nc(O)cc1=O 0.85%
COC(=O)Nc1ccc(S(=O)(=O)N(CCO)CCO)cc1 -0.61%
Cc1cccc(NC(=O)c2ccc(COc3ccc(Cl)cc3Cl)o2)n1 -0.26%
